# ± gives the standard deviation of the averaged measurements.
# What was measured:
# Assay in all cases: promoter activity interaction Z-score (Lux/OD deviation from empty-vector control); higher = stronger promoter induction by the compound
# [1] = test system: E. coli BW25113 acrABp lux reporter
# Summary of the method: (§1)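 Wild-type E. coli BW25113 and three single-gene deletion strains, each carrying a low-copy luxCDABE promoter reporter, were grown at 37°C in 40 µl LB Lennox per well of a 384-well plate. Every compound was applied at four 1:2 dilutions in biological duplicates, and OD600 and luminescence were read every 30 min for 12 h. Integration covered 0–8 h for wild type and 1–9 h for deletion strains, and wells under 10% of the median growth value were removed. Scores are Z-transformed residuals of growth-normalised luminescence fitted against a control.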
# [2] = test system: E. coli BW25113 marRABp lux reporter
# Summary of the method: as §1
# [3] = test system: E. coli BW25113 micFp lux reporter
# Summary of the method: as §1
# [4] = test system: E. coli BW25113 ompFp lux reporter
# Summary of the method: as §1
# [5] = test system: E. coli BW25113 robp lux reporter
# Summary of the method: as §1
# [6] = test system: E. coli BW25113 soxSp lux reporter
# Summary of the method: as §1
# [7] = test system: E. coli BW25113 tolCp lux reporter
# Summary of the method: as §1
# [8] = 0.02 µg/ml, genetic background: wild type
# [9] = 0.02 µg/ml, genetic background: ΔmarA
# [10] = 0.02 µg/ml, genetic background: Δrob
# [11] = 0.02 µg/ml, genetic background: ΔsoxS
# [12] = 0.04 µg/ml, genetic background: wild type
# [13] = 0.04 µg/ml, genetic background: ΔmarA
# [14] = 0.04 µg/ml, genetic background: Δrob
# [15] = 0.04 µg/ml, genetic background: ΔsoxS
# [16] = 0.079 µg/ml, genetic background: wild type
# [17] = 0.079 µg/ml, genetic background: ΔmarA
# [18] = 0.079 µg/ml, genetic background: Δrob
# [19] = 0.079 µg/ml, genetic background: ΔsoxS
# [20] = 0.16 µg/ml, genetic background: wild type
# [21] = 0.16 µg/ml, genetic background: ΔmarA
# [22] = 0.16 µg/ml, genetic background: Δrob
# [23] = 0.16 µg/ml, genetic background: ΔsoxS
compound,measurement,setting,value
C[C@@H](O)[C@H]1C(=O)N2C(C(=O)O)=C(SCCNC=N)C[C@H]12 [Imipenem],promoter activity interaction Z-score,[1]; [8],0.313 ± 0.12
same,promoter activity interaction Z-score,[1]; [9],1.28 ± 1.8
same,promoter activity interaction Z-score,[1]; [10],0.353 ± 0.18
same,promoter activity interaction Z-score,[1]; [11],0.0665 ± 0.11
same,promoter activity interaction Z-score,[1]; [12],0.296 ± 0.28
same,promoter activity interaction Z-score,[1]; [13],0.881 ± 0.37
same,promoter activity interaction Z-score,[1]; [14],0.492 ± 0.11
same,promoter activity interaction Z-score,[1]; [15],-0.0993 ± 0.31
same,promoter activity interaction Z-score,[1]; [16],0.282 ± 0.4
same,promoter activity interaction Z-score,[1]; [17],-0.701 ± 0.22
same,promoter activity interaction Z-score,[1]; [18],0.209 ± 0.086
same,promoter activity interaction Z-score,[1]; [19],0.325 ± 0.52
same,promoter activity interaction Z-score,[1]; [20],0.0724 ± 0.69
same,promoter activity interaction Z-score,[1]; [21],-0.226 ± 0.46
same,promoter activity interaction Z-score,[1]; [22],0.107 ± 0.094
same,promoter activity interaction Z-score,[1]; [23],0.865 ± 0.24
same,promoter activity interaction Z-score,[2]; [8],0.316 ± 0.21
same,promoter activity interaction Z-score,[2]; [9],0.592 ± 0.32
same,promoter activity interaction Z-score,[2]; [10],0.0424 ± 0.11
same,promoter activity interaction Z-score,[2]; [11],0.106 ± 0.074
same,promoter activity interaction Z-score,[2]; [12],0.381 ± 0.44
same,promoter activity interaction Z-score,[2]; [13],0.269 ± 0.79
same,promoter activity interaction Z-score,[2]; [14],-0.0178 ± 0.16
same,promoter activity interaction Z-score,[2]; [15],0.0651 ± 0.041
same,promoter activity interaction Z-score,[2]; [16],0.087 ± 0.15
same,promoter activity interaction Z-score,[2]; [17],-0.0931 ± 0.047
same,promoter activity interaction Z-score,[2]; [18],0.0397 ± 0.03
same,promoter activity interaction Z-score,[2]; [19],0.0374 ± 0.049
same,promoter activity interaction Z-score,[2]; [20],0.129 ± 0.28
same,promoter activity interaction Z-score,[2]; [21],-0.0426 ± 0.31
same,promoter activity interaction Z-score,[2]; [22],-0.0898 ± 0.17
same,promoter activity interaction Z-score,[2]; [23],0.217 ± 0.23
same,promoter activity interaction Z-score,[3]; [8],-0.142 ± 0.16
same,promoter activity interaction Z-score,[3]; [9],0.0296 ± 0.051
same,promoter activity interaction Z-score,[3]; [10],-0.0038 ± 0.09
same,promoter activity interaction Z-score,[3]; [11],-0.119 ± 0.17
same,promoter activity interaction Z-score,[3]; [12],0.0424 ± 0.3
same,promoter activity interaction Z-score,[3]; [13],0.0155 ± 0.0044
same,promoter activity interaction Z-score,[3]; [14],0.104 ± 0.069
same,promoter activity interaction Z-score,[3]; [15],-0.24 ± 0.14
same,promoter activity interaction Z-score,[3]; [16],-0.145 ± 0.082
same,promoter activity interaction Z-score,[3]; [17],-0.07 ± 0.02
same,promoter activity interaction Z-score,[3]; [18],-0.0557 ± 0.0065
same,promoter activity interaction Z-score,[3]; [19],0.206 ± 0.3
same,promoter activity interaction Z-score,[3]; [20],-0.0706 ± 0.42
same,promoter activity interaction Z-score,[3]; [21],-0.131 ± 0.072
same,promoter activity interaction Z-score,[3]; [22],-0.0161 ± 0.083
same,promoter activity interaction Z-score,[3]; [23],0.512 ± 0.49
same,promoter activity interaction Z-score,[4]; [8],0.592 ± 0.022
same,promoter activity interaction Z-score,[4]; [9],0.885 ± 0.097
same,promoter activity interaction Z-score,[4]; [10],0.602 ± 0.084
same,promoter activity interaction Z-score,[4]; [11],0.271 ± 0.35
same,promoter activity interaction Z-score,[4]; [12],0.679 ± 0.22
same,promoter activity interaction Z-score,[4]; [13],0.662 ± 0.21
same,promoter activity interaction Z-score,[4]; [14],0.743 ± 0.19
same,promoter activity interaction Z-score,[4]; [15],0.276 ± 0.85
same,promoter activity interaction Z-score,[4]; [16],0.372 ± 0.28
same,promoter activity interaction Z-score,[4]; [17],0.257 ± 0.3
same,promoter activity interaction Z-score,[4]; [18],0.789 ± 0.66
same,promoter activity interaction Z-score,[4]; [19],0.142 ± 0.038
same,promoter activity interaction Z-score,[4]; [20],0.851 ± 0.33
same,promoter activity interaction Z-score,[4]; [21],1.19 ± 0.16
same,promoter activity interaction Z-score,[4]; [22],1.34 ± 0.058
same,promoter activity interaction Z-score,[4]; [23],1.39 ± 0.5
same,promoter activity interaction Z-score,[5]; [8],0.863 ± 0.1
same,promoter activity interaction Z-score,[5]; [9],1.42 ± 0.61
same,promoter activity interaction Z-score,[5]; [10],1.13 ± 0.1
same,promoter activity interaction Z-score,[5]; [11],0.38 ± 1.6
same,promoter activity interaction Z-score,[5]; [12],1.42 ± 0.9
same,promoter activity interaction Z-score,[5]; [13],0.964 ± 0.54
same,promoter activity interaction Z-score,[5]; [14],0.862 ± 0.23
same,promoter activity interaction Z-score,[5]; [15],-0.648 ± 0.39
same,promoter activity interaction Z-score,[5]; [16],0.399 ± 0.46
same,promoter activity interaction Z-score,[5]; [17],-0.467 ± 0.12
same,promoter activity interaction Z-score,[5]; [18],-0.0634 ± 0.12
same,promoter activity interaction Z-score,[5]; [19],0.149 ± 0.0074
same,promoter activity interaction Z-score,[5]; [20],0.582 ± 0.12
same,promoter activity interaction Z-score,[5]; [21],-0.0297 ± 0.2
same,promoter activity interaction Z-score,[5]; [22],0.845 ± 0.3
same,promoter activity interaction Z-score,[5]; [23],0.155 ± 0.23
same,promoter activity interaction Z-score,[6]; [8],0.0906 ± 0.0094
same,promoter activity interaction Z-score,[6]; [9],-0.0591 ± 0.084
same,promoter activity interaction Z-score,[6]; [10],0.0225 ± 0.12
same,promoter activity interaction Z-score,[6]; [11],-0.179 ± 0.12
same,promoter activity interaction Z-score,[6]; [12],0.124 ± 0.076
same,promoter activity interaction Z-score,[6]; [13],0.161 ± 0.03
same,promoter activity interaction Z-score,[6]; [14],0.187 ± 0.23
same,promoter activity interaction Z-score,[6]; [15],-0.163 ± 0.26
same,promoter activity interaction Z-score,[6]; [16],0.146 ± 0.15
same,promoter activity interaction Z-score,[6]; [17],-0.0799 ± 0.11
same,promoter activity interaction Z-score,[6]; [18],-0.00226 ± 0.029
same,promoter activity interaction Z-score,[6]; [19],0.121 ± 0.18
same,promoter activity interaction Z-score,[6]; [20],0.0824 ± 0.27
same,promoter activity interaction Z-score,[6]; [21],-0.0185 ± 0.033
same,promoter activity interaction Z-score,[6]; [22],-0.0171 ± 0.17
same,promoter activity interaction Z-score,[6]; [23],0.177 ± 0.52
same,promoter activity interaction Z-score,[7]; [8],0.541 ± 0.2
same,promoter activity interaction Z-score,[7]; [9],0.817 ± 0.21
same,promoter activity interaction Z-score,[7]; [10],-0.144 ± 0.41
same,promoter activity interaction Z-score,[7]; [11],-0.241 ± 0.51
same,promoter activity interaction Z-score,[7]; [12],0.146 ± 1.3
same,promoter activity interaction Z-score,[7]; [13],0.917 ± 0.58
same,promoter activity interaction Z-score,[7]; [14],1.47 ± 0.4
same,promoter activity interaction Z-score,[7]; [15],-1.38 ± 0.5
same,promoter activity interaction Z-score,[7]; [16],0.00539 ± 0.13
same,promoter activity interaction Z-score,[7]; [17],-0.369 ± 0.35
same,promoter activity interaction Z-score,[7]; [18],0.295 ± 0.094
same,promoter activity interaction Z-score,[7]; [19],-0.148 ± 0.41
same,promoter activity interaction Z-score,[7]; [20],-0.803 ± 0.044
same,promoter activity interaction Z-score,[7]; [21],0.117 ± 0.52
same,promoter activity interaction Z-score,[7]; [22],0.323 ± 0.18
same,promoter activity interaction Z-score,[7]; [23],0.105 ± 0.88

# Source: the supplement of paper PMC12282887
